# Values joined by “and” are separate entries in the source; they are usually repeats but may differ in a detail not shown here. Identical values can stand only once. Inconclusive results are not listed. A call without a number means that no potency is given here. Some compounds were tested as several samples or in several runs, with calls that do not always agree. Active and inactive are the calls of the source. Unless noted, the call rests on the fitted dose curve; in most records, active means well fitted curve in the direction sought with a large enough effect; inconclusive means small, poorly fitted or top-dose-only effect, or another doubt; inactive means no such curve, though single readings can be large; an effect the other way counts as inactive or inconclusive.
# Legend:
# [1] = biological target: Atrial natriuretic peptide receptor 1 (Homo sapiens) (UniProt P16066); assay: Natriuretic polypeptide receptor (hNpr1) antagonism - Pilot screen (AID 1347049; calls by dose curve;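 further: agonist-evoked cGMP luminescence read 20 min after hNppA addition; series mostly up to about 58 µM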)
# Atrial natriuretic peptide receptor 1 (Homo sapiens), sequence (P16066 whole entry, looked up): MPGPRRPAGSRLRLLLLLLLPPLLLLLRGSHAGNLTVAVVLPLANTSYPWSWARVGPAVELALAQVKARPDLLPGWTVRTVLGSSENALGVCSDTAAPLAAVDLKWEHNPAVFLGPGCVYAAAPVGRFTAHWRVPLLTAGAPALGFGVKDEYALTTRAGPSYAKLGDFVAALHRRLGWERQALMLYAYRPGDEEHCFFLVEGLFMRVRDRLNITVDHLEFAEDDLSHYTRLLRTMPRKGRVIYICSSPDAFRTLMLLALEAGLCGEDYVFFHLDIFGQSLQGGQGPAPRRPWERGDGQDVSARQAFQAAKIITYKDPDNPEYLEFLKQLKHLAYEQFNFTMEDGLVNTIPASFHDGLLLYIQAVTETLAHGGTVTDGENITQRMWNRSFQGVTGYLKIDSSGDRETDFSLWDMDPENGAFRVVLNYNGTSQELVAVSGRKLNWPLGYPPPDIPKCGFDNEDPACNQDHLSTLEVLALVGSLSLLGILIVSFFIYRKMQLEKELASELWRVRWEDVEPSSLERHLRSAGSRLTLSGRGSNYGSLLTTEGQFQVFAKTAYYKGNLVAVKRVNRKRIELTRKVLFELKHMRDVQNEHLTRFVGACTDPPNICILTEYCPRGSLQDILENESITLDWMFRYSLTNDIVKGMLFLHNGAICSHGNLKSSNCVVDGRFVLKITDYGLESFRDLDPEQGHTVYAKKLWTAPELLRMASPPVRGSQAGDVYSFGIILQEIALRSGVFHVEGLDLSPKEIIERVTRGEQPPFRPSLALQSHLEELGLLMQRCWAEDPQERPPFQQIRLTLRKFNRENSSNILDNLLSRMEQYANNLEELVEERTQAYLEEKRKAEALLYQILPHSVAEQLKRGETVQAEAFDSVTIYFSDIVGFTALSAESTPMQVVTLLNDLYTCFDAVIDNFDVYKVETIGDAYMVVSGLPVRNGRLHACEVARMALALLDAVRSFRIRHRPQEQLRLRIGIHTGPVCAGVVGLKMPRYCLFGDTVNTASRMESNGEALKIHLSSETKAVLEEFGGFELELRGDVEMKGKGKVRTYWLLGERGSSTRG
# Summary of the method: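 Readout is cGMP-driven firefly luciferase luminescence in HEK293 cells carrying hNpr1 and a PDE5-domain GloSensor, read before and 20 min after 0.1 nM hNppA stimulation. Cells had 2% substrate reagent for 2 h and test compound for 30 min.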
# [2] = biological target: Atrial natriuretic peptide receptor 2 (Homo sapiens) (UniProt P20594); assay: Natriuretic polypeptide receptor (hNpr2) antagonism - Pilot subtype selectivity assay (AID 1347050; calls by dose curve; further: potency means the concentration at half of the fitted maximal effect)
# Atrial natriuretic peptide receptor 2 (Homo sapiens), sequence (P20594 whole entry, looked up): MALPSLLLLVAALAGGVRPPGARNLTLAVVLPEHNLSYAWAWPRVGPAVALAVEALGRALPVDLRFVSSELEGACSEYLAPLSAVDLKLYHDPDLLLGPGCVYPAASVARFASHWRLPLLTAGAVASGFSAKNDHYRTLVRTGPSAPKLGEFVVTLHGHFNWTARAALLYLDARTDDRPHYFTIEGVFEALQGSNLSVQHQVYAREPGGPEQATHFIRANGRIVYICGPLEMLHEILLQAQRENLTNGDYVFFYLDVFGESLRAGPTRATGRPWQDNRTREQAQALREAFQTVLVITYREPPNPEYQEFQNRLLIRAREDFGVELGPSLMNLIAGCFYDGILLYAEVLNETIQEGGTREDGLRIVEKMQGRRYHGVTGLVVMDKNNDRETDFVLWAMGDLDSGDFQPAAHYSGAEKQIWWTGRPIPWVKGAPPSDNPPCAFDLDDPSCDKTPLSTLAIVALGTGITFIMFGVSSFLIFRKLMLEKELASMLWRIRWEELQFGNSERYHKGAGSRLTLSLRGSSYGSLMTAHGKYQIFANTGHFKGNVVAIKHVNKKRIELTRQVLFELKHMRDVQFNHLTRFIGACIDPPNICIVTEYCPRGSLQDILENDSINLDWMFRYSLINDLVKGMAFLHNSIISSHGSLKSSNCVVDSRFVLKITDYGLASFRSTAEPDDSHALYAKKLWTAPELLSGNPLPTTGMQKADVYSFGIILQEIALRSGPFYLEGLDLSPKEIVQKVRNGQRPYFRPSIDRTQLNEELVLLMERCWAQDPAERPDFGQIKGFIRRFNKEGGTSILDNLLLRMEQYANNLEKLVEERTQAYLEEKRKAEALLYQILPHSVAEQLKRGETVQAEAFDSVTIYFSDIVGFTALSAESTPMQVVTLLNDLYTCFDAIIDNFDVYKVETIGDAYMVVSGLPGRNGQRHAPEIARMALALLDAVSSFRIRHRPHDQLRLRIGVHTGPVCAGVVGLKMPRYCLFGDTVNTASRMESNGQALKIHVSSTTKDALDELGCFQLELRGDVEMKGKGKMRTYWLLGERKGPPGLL
# Summary of the method: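 Pilot selectivity screen against hNpr2: HEK293 cGMP-sensor cells are treated with LOPAC1280 compounds, then with hNppC peptide at 1 nM final. The cGMP-driven luminescence change over 20 min at room temperature is the read-out.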
# [3] = biological target: T1, Tyrosine-protein phosphatase non-receptor type substrate 1 (Homo sapiens) + Leukocyte surface antigen CD47 (Homo sapiens) (UniProt P78324+Q08722); assay: CD47-SIRPalpha protein protein interaction - LANCE assay qHTS validation (AID 1347057; active means well fitted curve in the direction sought with a large enough effect in the signal ratio, with a control signal flat, not every such curve was filed as active; the % refers to the signal ratio; further: series mostly up to about 38 µM)
# T1 sequence (P78324 whole entry, looked up): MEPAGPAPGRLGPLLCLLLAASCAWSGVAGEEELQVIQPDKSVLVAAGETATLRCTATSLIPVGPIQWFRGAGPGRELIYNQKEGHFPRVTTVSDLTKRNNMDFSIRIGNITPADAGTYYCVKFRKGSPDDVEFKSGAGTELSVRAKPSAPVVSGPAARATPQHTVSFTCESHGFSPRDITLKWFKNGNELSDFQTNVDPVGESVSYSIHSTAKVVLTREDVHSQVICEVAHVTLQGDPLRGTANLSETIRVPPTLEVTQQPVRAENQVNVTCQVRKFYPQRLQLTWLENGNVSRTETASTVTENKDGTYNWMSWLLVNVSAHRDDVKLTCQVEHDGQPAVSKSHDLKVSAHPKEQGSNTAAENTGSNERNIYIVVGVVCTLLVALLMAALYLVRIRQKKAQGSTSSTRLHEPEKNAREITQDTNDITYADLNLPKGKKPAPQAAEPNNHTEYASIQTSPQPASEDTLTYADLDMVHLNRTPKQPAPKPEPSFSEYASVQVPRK
# T1 sequence (Q08722 whole entry, looked up): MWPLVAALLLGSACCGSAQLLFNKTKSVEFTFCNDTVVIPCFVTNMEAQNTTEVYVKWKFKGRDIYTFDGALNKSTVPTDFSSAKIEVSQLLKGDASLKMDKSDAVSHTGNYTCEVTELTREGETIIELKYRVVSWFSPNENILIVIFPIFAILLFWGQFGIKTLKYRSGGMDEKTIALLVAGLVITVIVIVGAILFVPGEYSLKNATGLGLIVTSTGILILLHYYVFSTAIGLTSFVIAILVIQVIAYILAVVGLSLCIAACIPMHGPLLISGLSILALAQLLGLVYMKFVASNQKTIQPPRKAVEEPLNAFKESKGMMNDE
# Summary of the method: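 First, His-tagged CD47 and Eu-labelled anti-His antibody met the compound for 30 min; next, site-specifically biotinylated SIRPalpha was added for 30 min; finally streptavidin-APC was added before reading the TR-FRET ratio.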
# [4] = biological target: T1, Tyrosine-protein phosphatase non-receptor type substrate 1 (Homo sapiens) + Leukocyte surface antigen CD47 (Homo sapiens); assay: CD47-SIRPalpha protein protein interaction - HTRF assay qHTS validation (AID 1347058; active means well fitted curve in the direction sought with a large enough effect in the signal ratio, not every such curve was filed as active; the % refers to the signal ratio;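 further: recombinant soluble extracellular CD47 with His tag and biotinylated SIRPalpha domains; series mostly up to about 38 µM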)
# Summary of the method: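 TR-FRET read (Ch1/Ch2 ratio) of soluble extracellular CD47 and Avi-biotinylated SIRPalpha domains in PBS pH 7.4 with 0.05% IGEPAL; 7-point compound titration. Sequential 30 min room-temperature steps; non-biotinylated SIRPalpha as control inhibitor.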
# [5] = biological target: T1, Tyrosine-protein phosphatase non-receptor type substrate 1 (Homo sapiens) + Leukocyte surface antigen CD47 (Homo sapiens); assay: CD47-SIRPalpha protein protein interaction - Alpha assay qHTS validation (AID 1347059);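 further: bead proximity luminescence from CD47 binding SIRPalpha after compound preincubation with SIRPalpha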; further: potency means the concentration at half of the fitted maximal effect
# Summary of the method: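 Binding is measured by AlphaScreen proximity: Ni-NTA acceptor beads capture His-CD47, streptavidin donor beads capture biotin-SIRPalpha. Each of three additions (SIRPalpha with compound, CD47, beads) incubates 30 min at room temperature protected from light.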
# [6] = qHTS of pediatric cancer cell lines to identify multiple opportunities for drug repurposing: Primary screen for TC32 cells (AID 1347089); further: nearly all actives have a fitted effect of over 60% in size; further: potency means the concentration at half of the fitted maximal effect
# Summary of the method: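 A viability screen of TC32 cells was run over 48 h, with primary MIPE doses spanning 0.78 nM–46 µM and NPC doses 0.59 nM–46 µM. ATP luminescence (CellTiter-Glo) served as the read-out.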
# [7] = qHTS of pediatric cancer cell lines to identify multiple opportunities for drug repurposing: Primary screen for DAOY cells (AID 1347090); further: nearly all actives have a fitted effect of over 55% in size; further: potency means the concentration at half of the fitted maximal effect
# Summary of the method: (§1)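 Cell viability, CellTiter-Glo luminescence; 500-1,000 cells/well, 8- or 11-point titration, 48 h compound exposure at 37 degrees C, 5% CO2. Controls: DMSO neutral, bortezomib 2.3 µM final as positive.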
# [8] = qHTS of pediatric cancer cell lines to identify multiple opportunities for drug repurposing: Primary screen for SJ-GBM2 cells (AID 1347091); further: potency means the concentration at half of the fitted maximal effect
# Summary of the method: as §1
# [9] = biological target: Parathyroid hormone/parathyroid hormone-related peptide receptor (Homo sapiens) (UniProt Q03431); assay: qHTS for PTHR1 Agonists: Optimization Screen against the NCGC LOPAC library (AID 1347079);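 further: GloSensor cAMP luminescence in HEK-293 GP2 cells expressing human PTHR1 with IBMX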
# Parathyroid hormone/parathyroid hormone-related peptide receptor (Homo sapiens), sequence (Q03431 whole entry, looked up): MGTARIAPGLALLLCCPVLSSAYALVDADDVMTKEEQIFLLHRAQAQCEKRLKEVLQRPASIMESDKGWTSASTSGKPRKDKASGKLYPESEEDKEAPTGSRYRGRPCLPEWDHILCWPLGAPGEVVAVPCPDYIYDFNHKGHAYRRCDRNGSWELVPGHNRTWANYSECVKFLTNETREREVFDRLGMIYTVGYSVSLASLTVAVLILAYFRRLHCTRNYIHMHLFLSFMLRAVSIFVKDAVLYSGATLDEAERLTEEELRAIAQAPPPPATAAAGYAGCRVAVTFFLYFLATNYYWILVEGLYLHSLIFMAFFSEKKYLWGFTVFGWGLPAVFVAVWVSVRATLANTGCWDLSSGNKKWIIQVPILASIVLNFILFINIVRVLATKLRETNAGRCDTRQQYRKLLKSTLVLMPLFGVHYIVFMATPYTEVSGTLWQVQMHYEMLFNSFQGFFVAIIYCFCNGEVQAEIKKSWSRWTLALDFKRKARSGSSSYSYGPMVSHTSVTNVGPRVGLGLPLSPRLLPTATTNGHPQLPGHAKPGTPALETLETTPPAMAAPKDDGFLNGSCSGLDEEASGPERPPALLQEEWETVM
# Summary of the method: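 Compounds were tested across a qHTS titration. PTHR1-expressing GP2 cells report cAMP rises via GloSensor luminescence after 1 hr compound exposure at 37C with IBMX present.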
# [10] = NS1 protein of Zika virus - qHTS assay to identify small molecule inhibitors in human HEK 293 cells (AID 1347053); further: nearly all actives have a fitted effect of over 55% in size; further: potency means the concentration at half of the fitted maximal effect
# Summary of the method: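 HEK 293; 20 h pre-culture, 37 C/5% CO2; cpd 1 h pre-infection; ZIKV MR766, MOI = 0.5, 24 h, 37 C; TR-FRET NS1 readout (two anti-NS1 Abs); norm. to no-virus vs infected.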
Compound,Potency [1],Potency [2],outcome [3],outcome [4],Potency [5],Potency [6],Potency [7],Potency [8],Potency [9],Potency [10]
Cc1cc(C(C)(C)C)c(O)c(C)c1CC1=NCCN1,inactive,inactive,inactive,inactive,inactive,inactive,inactive,inactive,–,–
CN1CCN2c3ccccc3Cc3ccccc3C2C1 (centres undefined),inactive,inactive,inactive,inactive,inactive,inactive,inactive,inactive,inactive,–
CC(C(=O)O)c1cccc(C(=O)c2ccccc2)c1 (centres undefined),inactive,inactive,–,–,–,inactive,inactive,inactive,inactive,inactive
CS(=O)(=O)Nc1ccc([N+](=O)[O-])cc1Oc1ccccc1,inactive,inactive,–,–,–,inactive,inactive,inactive,–,inactive
Nc1nc2c(ncn2COC(CO)CO)c(=O)[nH]1,inactive,inactive,–,inactive,inactive,inactive,inactive,–,–,–
CCN1CCCC1CNC(=O)c1cc(S(=O)(=O)CC)c(N)cc1OC (centres undefined),inactive,inactive,–,inactive,inactive,inactive,inactive,inactive,–,–
NCCCCCC(=O)O,inactive,inactive,inactive,inactive,inactive,inactive,inactive,inactive,inactive,–
CCC1(c2ccccc2)C(=O)NCNC1=O,inactive,inactive,–,inactive,inactive,inactive,–,inactive,–,inactive
C[C@H]1c2cccc(O)c2C(O)=C2C(=O)[C@]3(O)C(O)=C(C(N)=O)C(=O)[C@@H](N(C)C)[C@@H]3[C@@H](O)[C@@H]21,inactive,inactive,inactive,inactive,–,inactive,inactive,inactive,–,–
CCc1cccc2c3c([nH]c12)C(CC)(CC(=O)O)OCC3 (centres undefined),inactive,inactive,–,inactive,inactive,inactive,inactive,inactive,–,inactive
NCCS(=O)(=O)O,inactive,inactive,inactive,inactive,inactive,inactive,inactive,inactive,inactive,–
CN(C)c1nc(N(C)C)nc(N(C)C)n1,inactive,inactive,–,inactive,inactive,inactive,inactive,inactive,inactive,–
CC(C)NCC(O)COc1ccc(CCOCC2CC2)cc1 (centres undefined),inactive,inactive,–,inactive,inactive,inactive,inactive,inactive,–,inactive
CC(COc1ccccc1)N(CCCl)Cc1ccccc1 (centres undefined),inactive,inactive,–,–,–,inactive,inactive,inactive,inactive,inactive
NC12CC3CC(CC(C3)C1)C2,inactive,inactive,–,inactive,inactive,inactive,inactive,inactive,–,–
Cc1cnc(C(=O)NCCc2ccc(S(=O)(=O)NC(=O)NC3CCCCC3)cc2)cn1,inactive,inactive,–,–,–,inactive,inactive,inactive,–,inactive
CC12CC3CC(C)(C1)CC(N)(C3)C2,inactive,inactive,inactive,inactive,–,inactive,–,inactive,inactive,–
COc1cc2nc(N(C)CCCNC(=O)C3CCCO3)nc(N)c2cc1OC (centres undefined),inactive,inactive,–,inactive,inactive,inactive,inactive,inactive,–,–
C[C@](N)(Cc1ccc(O)c(O)c1)C(=O)O,inactive,inactive,–,inactive,inactive,inactive,inactive,inactive,inactive,–
CC1COc2c(N3CCN(C)CC3)c(F)cc3c(=O)c(C(=O)O)cn1c23 (centres undefined),inactive,inactive,–,–,–,inactive,inactive,inactive,inactive,inactive

Compound,Potency [1],Potency [2],outcome [3],outcome [4],Potency [5],Potency [6],Potency [7],Potency [8],Potency [9],Potency [10]
Nc1c2c(nc3ccccc13)CCCC2,inactive,inactive,–,inactive,inactive,inactive,inactive,inactive,–,inactive
Cn1cnc2c1c(=O)[nH]c(=O)n2C,inactive,inactive,–,inactive,inactive,inactive,inactive,–,inactive,–
Cc1cc(C(C)(C)C)cc(C)c1CC1=NCCN1,inactive,inactive,inactive,inactive,inactive,inactive,inactive,inactive,inactive,–
O=C(c1ccc(OCCN2CCCCC2)cc1)c1c(-c2ccc(O)cc2)sc2cc(O)ccc12,inactive,inactive,inactive,–,–,inactive,–,9.44 µM (active) and 18.7 µM (active),–,–
CS(=O)(=O)CCNCc1ccc(-c2ccc3ncnc(Nc4ccc(OCc5cccc(F)c5)c(Cl)c4)c3c2)o1,–,–,–,–,–,inactive,235 nM (active),10.5 µM (active),–,–
CC1(C)O[C@H]2CC(=O)OC[C@]23[C@H]2CC[C@@]4(C)[C@H](c5ccoc5)OC(=O)[C@H]5O[C@]54[C@]2(C)C(=O)C[C@@H]13,–,–,–,–,–,inactive,inactive,inactive,–,inactive
Clc1ccc2c(c1)C(N1CCNCC1)=Nc1ccccc1O2,–,8.26 µM (active),inactive,inactive,inactive,inactive,inactive,inactive,inactive,–
NC(CO)C(=O)NNCc1ccc(O)c(O)c1O (centres undefined),inactive,inactive,–,–,13.1 µM (active),inactive,inactive,inactive,–,–
O=C1c2c(O)ccc(O)c2C(=O)c2c(NCCNCCO)ccc(NCCNCCO)c21,–,–,–,–,0.826 µM (active),658 nM (active) and 59.2 nM (active),2.96 µM (active) and 2.66 µM (active),332 nM (active) and 422 nM (active),inactive,–
CC[C@@]1(O)C(=O)OCc2c1cc1n(c2=O)Cc2cc3c(CN(C)C)c(O)ccc3nc2-1,–,–,–,–,–,26.4 nM (active) and 131 nM (active),53.1 nM (active) and 296 nM (active),94.4 nM (active) and 52.6 nM (active),–,–
CN(C)C(=N)N=C(N)N,–,–,–,–,–,inactive,inactive,inactive,–,inactive
Cn1ccc2cc3c(cc21)CCN3C(=O)Nc1cccnc1,–,–,–,inactive,inactive,inactive,inactive,inactive,inactive,inactive
CN1CCC(=C2c3ccccc3CC(=O)c3sccc32)CC1,inactive,–,inactive,inactive,inactive,inactive,–,inactive,–,inactive
CN(C)CCCN1c2ccccc2CCc2ccc(Cl)cc21,–,7.36 µM (active),–,–,–,inactive,–,23.7 µM (active),inactive,–
CN(C)C(=O)C(CCN1CCC(O)(c2ccc(Cl)cc2)CC1)(c1ccccc1)c1ccccc1,inactive,–,inactive,inactive,inactive,–,–,–,inactive,inactive
Clc1ccc2nsnc2c1NC1=NCCN1,inactive,inactive,–,–,–,inactive,inactive,inactive,–,–
O=C1Cc2cc(CCN3CCN(c4nsc5ccccc45)CC3)c(Cl)cc2N1,inactive,–,inactive,inactive,inactive,inactive,inactive,inactive,–,–
C[C@@H]1CC(=O)NN=C1c1ccc(NN=C(C#N)C#N)cc1,–,–,–,–,–,inactive,26600 nM (active),–,–,inactive and 14.8 µM (active)
Cc1ccc(-c2cc(C(F)(F)F)nn2-c2ccc(S(N)(=O)=O)cc2)cc1,–,–,–,–,inactive,inactive,inactive,inactive,–,inactive
CN(C)CCC=C1c2ccccc2C=Cc2ccccc21,–,16.5 µM (active),–,inactive,inactive,inactive,inactive,–,inactive,–

Compound,Potency [1],Potency [2],outcome [3],outcome [4],Potency [5],Potency [6],Potency [7],Potency [8],Potency [9],Potency [10]
Cc1cn([C@H]2C[C@H](N=[N+]=[N-])[C@@H](CO)O2)c(=O)[nH]c1=O,inactive,inactive,–,–,–,inactive,inactive,inactive,inactive,–
Cc1ccc(C(=O)Nc2ccc(S(=O)(=O)O)c3cc(S(=O)(=O)O)cc(S(=O)(=O)O)c23)cc1NC(=O)c1cccc(NC(=O)Nc2cccc(C(=O)Nc3cc(C(=O)Nc4ccc(S(=O)(=O)O)c5cc(S(=O)(=O)O)cc(S(=O)(=O)O)c45)ccc3C)c2)c1,inactive,inactive,–,–,inactive,inactive,inactive,inactive,inactive,–
CN1CCC(=C2c3ccccc3C=Cc3ccccc32)CC1,inactive,11.7 µM (active),–,–,inactive,inactive,inactive,inactive,inactive,–
O=c1c(O)c(-c2ccc(O)c(O)c2)oc2cc(O)cc(O)c12,inactive,inactive,–,–,–,inactive,–,inactive,inactive,–
COc1ccc(CCN(C)CCCC(C#N)(c2ccc(OC)c(OC)c2)C(C)C)cc1OC (centres undefined),–,–,–,–,–,inactive,inactive,inactive,inactive,inactive
CC[N+](CC)(CC)CCOc1cccc(OCC[N+](CC)(CC)CC)c1OCC[N+](CC)(CC)CC,inactive,inactive,–,–,–,inactive,inactive,inactive,–,–
CC(C)(C)C(=O)Oc1ccc(S(=O)(=O)Nc2ccccc2C(=O)NCC(=O)O)cc1,–,–,inactive,inactive,inactive,inactive,inactive,inactive,–,inactive
CN(CCOc1ccc(NS(C)(=O)=O)cc1)CCc1ccc(NS(C)(=O)=O)cc1,–,–,–,inactive,inactive,inactive,inactive,inactive,–,–
O=C1N(c2ccccc2)c2ccccc2C1(Cc1ccncc1)Cc1ccncc1,inactive,–,inactive,inactive,inactive,inactive,inactive,inactive,–,inactive
Nc1nnc(-c2cccc(Cl)c2Cl)c(N)n1,–,–,inactive,inactive,inactive,inactive,inactive,inactive,–,inactive
Cn1c(=O)c2c(ncn2C)n(C)c1=O,–,inactive,–,–,–,inactive,inactive,inactive,–,inactive
CCOC(=O)Nc1ccc(NCc2ccc(F)cc2)nc1N,–,inactive,–,–,inactive,inactive,inactive,inactive,inactive,inactive
CC#C[C@]1(O)CC[C@H]2[C@@H]3CCC4=CC(=O)CCC4=C3[C@@H](c3ccc(N(C)C)cc3)C[C@@]21C,inactive,–,–,–,–,–,469 nM (active),1.05 µM (active),–,inactive
CC(=O)OCC(CCn1cnc2cnc(N)nc21)COC(C)=O,–,–,inactive,inactive,inactive,inactive,inactive,inactive,–,inactive
COC(=O)Nc1nc2ccc(C(=O)c3cccs3)cc2[nH]1,inactive,–,inactive,–,inactive,46.6 nM (active) and 236 nM (active),11.8 nM (active) and 106 nM (active),1 nM (active) and 119 nM (active),inactive,235 nM (active) and inactive
COc1cc2c(c(OC)c1OC)-c1ccc(OC)c(=O)cc1[C@@H](NC(C)=O)CC2,inactive,–,–,–,inactive,7.5 nM (active) and 1.3 nM (active),8.4 nM (active),42.2 nM (active) and 1 nM (active),–,inactive
CC1(CN2CCC(n3c(=O)[nH]c4ccccc43)CC2)OCc2ccccc2-n2cccc21 (centres undefined),–,–,–,–,–,inactive,inactive,inactive,–,–
Cn1c(=O)c2[nH]cnc2n(C)c1=O,inactive,inactive,–,–,inactive,inactive,inactive,inactive,inactive,–
Fc1ccc([C@@H]2CCNC[C@H]2COc2ccc3c(c2)OCO3)cc1,inactive,–,inactive,–,–,inactive,inactive,–,–,inactive

# — PubChem BioAssay (NCATS)
